Screen size: about 310,000 compounds; about 14,000 (4.5%) showed an effect of 50% or more. Effects have a minus sign here. The entries come from a sample that favours strong results as a whole.
target: human ether-à-go-go-related gene (hERG) potassium channel (human, UniProt Q12809); test: primary screen, population patch clamp on CHO cells stably expressing hERG; higher = less effect of the substance
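Also: peak tail current of the secondary pulse compared with the same well before compound.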

Sequence of human ether-à-go-go-related gene (hERG) potassium channel (Q12809 whole entry, looked up): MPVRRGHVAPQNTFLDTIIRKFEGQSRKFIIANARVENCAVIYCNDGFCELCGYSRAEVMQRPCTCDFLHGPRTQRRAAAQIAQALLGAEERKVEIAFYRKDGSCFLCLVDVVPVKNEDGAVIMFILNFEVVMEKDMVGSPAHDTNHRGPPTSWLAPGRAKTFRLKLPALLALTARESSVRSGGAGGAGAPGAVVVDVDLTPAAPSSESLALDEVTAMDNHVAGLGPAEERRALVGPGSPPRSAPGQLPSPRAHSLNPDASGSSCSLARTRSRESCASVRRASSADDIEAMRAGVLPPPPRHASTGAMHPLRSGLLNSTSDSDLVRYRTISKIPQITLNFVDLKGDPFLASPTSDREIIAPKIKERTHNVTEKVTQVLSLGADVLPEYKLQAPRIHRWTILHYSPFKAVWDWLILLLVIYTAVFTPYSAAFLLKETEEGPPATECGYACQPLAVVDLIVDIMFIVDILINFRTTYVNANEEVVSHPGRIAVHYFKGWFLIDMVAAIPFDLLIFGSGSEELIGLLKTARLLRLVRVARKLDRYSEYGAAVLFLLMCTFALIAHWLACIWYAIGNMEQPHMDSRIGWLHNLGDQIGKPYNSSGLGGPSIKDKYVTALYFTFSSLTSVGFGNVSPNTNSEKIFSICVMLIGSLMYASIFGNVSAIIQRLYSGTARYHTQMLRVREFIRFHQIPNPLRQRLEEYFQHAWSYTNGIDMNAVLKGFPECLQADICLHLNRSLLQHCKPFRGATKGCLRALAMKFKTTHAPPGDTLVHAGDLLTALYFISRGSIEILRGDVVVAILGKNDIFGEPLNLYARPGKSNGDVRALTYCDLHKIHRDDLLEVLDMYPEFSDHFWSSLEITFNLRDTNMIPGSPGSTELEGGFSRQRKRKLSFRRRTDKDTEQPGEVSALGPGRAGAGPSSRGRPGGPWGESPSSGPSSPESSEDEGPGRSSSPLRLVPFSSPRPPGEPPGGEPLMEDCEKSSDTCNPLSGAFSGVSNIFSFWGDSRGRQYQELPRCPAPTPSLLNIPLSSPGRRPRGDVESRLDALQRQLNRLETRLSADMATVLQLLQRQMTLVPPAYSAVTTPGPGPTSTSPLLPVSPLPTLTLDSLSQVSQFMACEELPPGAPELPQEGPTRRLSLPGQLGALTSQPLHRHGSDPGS

Structure (SMILES)	hERG current change (%, negative = inhibition) at 10uM [%]
CCN(CCCNC(=O)COc1cc(=O)n(C)c2ccccc12)c1ccccc1	-41.3
COc1cccc(NCc2ccc([N+](=O)[O-])s2)c1	-51
COC(=O)c1cc(N=CC2=C(O)CC(C)(C)CC2=O)cc(C(=O)OC)c1	-16.3
CC(NC(=O)c1ccc(NC2=NC3CS(=O)(=O)CC3S2)cc1)c1ccccc1 (stereo not drawn)	12.9
CCOC(=O)/C=C/C(=O)OCC(=O)N1CCN(C(=O)c2ccco2)CC1	9.59
Cc1cc(S(=O)(=O)Nc2cccc(Cl)c2)c(C)s1	8.15
COc1ccc(C(=O)NCC(=O)N2CC=C(c3ccccc3)CC2)cc1OC	-37.9
CCC(=O)Nc1cccc(NC(=O)c2cccc([N+](=O)[O-])c2)c1	-61.2
NC(=O)N/N=C/C=C/c1ccc(F)cc1	8.5
O=C(Cc1cccc(C(F)(F)F)c1)OCC(=O)N1CCN(S(=O)(=O)c2ccc(Cl)cc2)CC1	-6.07
O=C(O)CCCCCCCCCCP(=O)(c1ccccc1)c1ccccc1	-7.05
Cn1c(N2CCN(C(c3ccccc3)c3ccccc3)CC2)nc2ccccc21	-51.7
Cc1ccc(/C=C/C(=O)NCCCN2CCN(CCCNC(=O)/C=C/c3ccc(C)cc3)CC2)cc1	-0.473
COc1ccccc1NC(=O)/C(=N/OCc1ccc(C#N)cc1)C(C)=O	-18.2
Cl.OC(CNCc1ccncc1)c1ccccc1 (stereo not drawn)	6.97
Cc1cc(CNC(=O)Cn2cc([N+](=O)[O-])cn2)c2ccccc2n1	-11.5
O=C(c1ccc(Cl)c(S(=O)(=O)N2CCCCC2)c1)N1CCN(Cc2ccccc2)CC1	-59.1
COc1ccccc1N1CCN(CC(O)c2ccc3cc[nH]c3c2)CC1 (stereo not drawn)	-69.3
COc1ccc(N2CCN(c3nc4c(c(=O)[nH]c(=O)n4C)n3Cc3cccc(C)c3)CC2)cc1	-14.2
Cc1csc2nc(O)c(C(=O)NCCCc3ccccc3)c(=O)n12	-20
O=c1c2ccccc2c(-c2ccccc2)nn1-c1ccc(Cl)c(Cl)c1	13.3
COC(=O)C(NC(=O)c1ccc(OC)cc1)(Nc1ncc(S(=O)(=O)c2ccc([N+](=O)[O-])cc2)s1)C(F)(F)F (stereo not drawn)	-5.41
O=C(/C=C/c1ccc2c(c1)OCO2)Nc1cc(S(=O)(=O)N2CCOCC2)ccc1N1CCOCC1	-55.9
[N-]=[N+]=NC[C@H](c1ccccc1)N1CCN(Cc2ccccc2)CCC1=O	-0.754
CCOC(=O)CC(=O)CSc1nc(-c2ccccc2)cc(-c2ccccc2)c1C#N	10.1
CCn1c(CNC(=O)COc2ccc(C(C)C)cc2)nnc1SCC(=O)Nc1ccc(F)cc1	-49.4
O=C(CCn1c(=O)c2cccn2c2ccc(F)cc21)NCc1cccc(F)c1	23.4
